# Values without a mark were called inactive.
# Molecular target: COPS5 (UniProt Q92905)
# Assay: log2 ratio of Biotin-Ahx-Ub-VS probe labelling (fragment/DMSO); higher = less target engagement (more negative = stronger competition), active = hit call of the paper (q ≤ 0.05, log2 ratio ≤ -1)
# Conditions: compound concentration: 200 uM; treatment time: 3 h
# Description: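 Competitive ABPP in HEK293T cell lysate. Lysates were treated with each chloroacetamide fragment at 200 µM for 3 h, then with Biotin-Ahx-Ub-VS (0.5 µM, 1 h), NeutrAvidin-enriched and analysed by diaPASEF LC-MS/MS. Protein LFQ was median-normalised; average log2 ratio is fragment/DMSO from an unpaired t-test (n=3 treated, n=44 DMSO). Hits: q ≤ 0.05, log2 ratio ≤ -1, unique peptides ≥ 2.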
# Sequence of COPS5 (Q92905 whole entry, looked up, the tested form may be a part): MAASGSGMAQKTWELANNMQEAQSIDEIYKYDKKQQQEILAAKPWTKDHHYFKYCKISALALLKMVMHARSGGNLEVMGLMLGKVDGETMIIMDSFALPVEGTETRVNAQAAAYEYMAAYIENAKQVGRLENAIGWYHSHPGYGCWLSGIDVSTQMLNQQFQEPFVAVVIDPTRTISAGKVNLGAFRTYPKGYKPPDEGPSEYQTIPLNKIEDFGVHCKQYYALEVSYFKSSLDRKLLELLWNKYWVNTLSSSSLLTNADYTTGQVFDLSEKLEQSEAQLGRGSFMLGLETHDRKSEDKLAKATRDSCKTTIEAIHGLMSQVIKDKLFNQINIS
row,Structure (SMILES),log2 ratio of Biotin-Ahx-Ub-VS probe labelling
1,O=C(CN1CCN(C(=O)CCl)CC1)Nc1cccc(F)c1,0.273
2,Cc1cccc(N(CCC#N)C(=O)CCl)c1C,-0.0126
3,O=C(CCl)N1CCC(C(=O)N2CCCC2)CC1,-0.223
4,CCN(C(=O)CCl)C1CCCCC1,0.0876
5,O=C(CCl)N1CCN2C(=O)CCC2C1 (stereo not given),0.141
6,O=C(CCl)N1CCCN(C(=O)c2ccc(Cl)cc2)CC1,0.0384
7,CN(CCC(O)c1ccc(Br)cc1)C(=O)CCl (stereo not given),-0.266
8,O=C(CCl)NC1(c2ccc3c(c2)OCCO3)CCCC1,-0.172
9,C[C@@H](NC(=O)CCl)c1cccc(C#N)c1,-0.193
10,Cl.O=C(CCl)N1CC(c2ccc(Br)cn2)C1,-0.0867
11,Cc1cccc2nc(CCNC(=O)CCl)cn12.Cl,-0.0623
12,CC(NC(=O)CCl)c1cccc2ccccc12 (stereo not given),0.127
13,Cl.O=C(CCl)NC1(c2ncccn2)CCC1,0.0888
14,CCC(NC(=O)CCl)c1ccc(Cl)cc1 (stereo not given),0.193
15,CCN(C(=O)CCl)C1CCS(=O)(=O)C1 (stereo not given),-0.0629
16,O=C(CCl)N(C1CCCC1)C1CCS(=O)(=O)C1 (stereo not given),-0.0682
17,O=C(CCl)NCCc1ccc2c(c1)OCCO2,0.0882
18,O=C(CCl)NCc1ccc(Cl)cc1,-0.152
19,Cc1ccc(-c2nnc(C)[nH]2)c(NC(=O)CCl)c1,0.151
20,Cc1ccc(C(=O)NCCNC(=O)CCl)cc1,-0.05

row,Structure (SMILES),log2 ratio of Biotin-Ahx-Ub-VS probe labelling
1,Cl.Cn1nc2c(c1CNC(=O)CCl)CCCC2,-0.111
2,CC(NC(=O)CCl)c1cc2n(n1)CCCC2.Cl (stereo not given),-0.394
3,O=C(CCl)N1CCC(C(O)c2ccc(F)cc2)CC1 (stereo not given),-0.113
4,CCC1c2ccsc2CCN1C(=O)CCl (stereo not given),-0.188
5,O=C(CCl)N1CCOC2(CCC2)CC1,-0.0213
6,O=C(O)C1Cc2ccccc2CN1C(=O)CCl (stereo not given),0.15
7,Cc1cccnc1NC(=O)C1CCN(C(=O)CCl)CC1.Cl,-0.025
8,CC(NC(=O)CCl)c1cccc(Cl)c1 (stereo not given),-0.0887
9,Cl.O=C(CCl)N1CCC(n2nc3ccccc3n2)CC1,-0.532
10,O=C(CCl)N1CCC(C(=O)N2CCCCCC2)CC1,-0.0587
11,Cc1ncsc1CCNC(=O)CCl,0.936
12,Cc1cnc2[nH]cc(CCNC(=O)CCl)c2c1,0.199
13,O=C(CCl)N(Cc1ccsc1)C1CC1,0.054
14,O=C(CCl)N1CCCCCC1c1ncon1 (stereo not given),0.187
15,O=C(CCl)N1CCCC2CCCCC21 (stereo not given),-0.175
16,Cc1nnc(C(NC(=O)CCl)c2ccccc2)n1C (stereo not given),0.37
17,Cc1cccc(NC(=O)[C@@H]2CCCN2C(=O)CCl)n1,-0.0478
18,O=C(CCl)NC1CCCCNC1=O (stereo not given),0.0739
19,COc1cc(Cl)c(C)cc1NC(=O)CCl,-0.0677
20,Cc1ccc(CC(CO)CNC(=O)CCl)cc1 (stereo not given),0.0248
